Source: PubChem
This is one part of a sample in which hits are shown more often than they occur.
Mac1 fbg inh: CD11b/CD18-fibrinogen binding inhibition; K562 CD11b/CD18 adhesion to fibrinogen, ATPlite luminescence; Mn2+ added to activate the integrin; inhibition, % at 10 µM; 93,000 tested, 0.54% active; AID 1497;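 active = primary inhibition of 50% or more at 10 µM, then 40% or more on retest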
CD11b adhes enh: increases human CD11b/CD18 adhesion to fibrinogen; K562 CD11b/CD18 adhesion to fibrinogen, ATPlite luminescence; AID 1499; activation, % at 10 µM; P05107+P11215; 93,000 tested, 0.07% active;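 active = 10 µM primary screen giving 50% or more activity, confirmed by 40% or more on retest at that dose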
D1 mod: D1 dopamine receptor (human) allosteric modulation | P21728 | HEK293 D1, CRE-luciferase, dopamine EC30 potentiation; actives deviate in either direction | 58,000 tested, 5.9% active | AID 641 | B-score at 10 µM;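 active = luminescence count or its row- and column-corrected plate score outside the 99.7% band of the plate's sample wells, on either side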
Target sequence (P21728 whole entry, looked up): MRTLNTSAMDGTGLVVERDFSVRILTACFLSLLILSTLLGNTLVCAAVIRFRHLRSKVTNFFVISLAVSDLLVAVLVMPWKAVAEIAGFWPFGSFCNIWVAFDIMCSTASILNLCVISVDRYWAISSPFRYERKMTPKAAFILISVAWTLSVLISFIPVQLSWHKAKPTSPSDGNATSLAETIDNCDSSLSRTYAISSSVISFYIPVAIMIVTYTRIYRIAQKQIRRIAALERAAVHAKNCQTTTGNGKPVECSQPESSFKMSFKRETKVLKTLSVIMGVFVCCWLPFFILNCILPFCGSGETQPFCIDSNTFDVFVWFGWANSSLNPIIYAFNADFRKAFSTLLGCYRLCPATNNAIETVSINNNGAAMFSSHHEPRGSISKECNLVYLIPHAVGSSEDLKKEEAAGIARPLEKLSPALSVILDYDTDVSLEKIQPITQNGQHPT
FAK inh: FAK (human) kinase inhibition; biochemical FAK kinase activity assay; inhibition, %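 (tested at 7 µM)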; 97,000 tested, 0.84% active; AID 727; in the data active = inhibition above about 19%;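 also: 0% = DMSO and 100% = reference compound high control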
PTK2B oligo ant: antagonists of human Pyk2 oligomerization | Q14289 | AID 1347419 | 99,000 tested, 0.83% active | z-score (the deposit names both 25 µM and 10 µM) | Q293 cells, Pyk2 FERM NanoBiT luminescence; hits give low values;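 active = Z-score of -3 or lower, scaled per plate to the spread of control and sample wells; inactive = z-score above -3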;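 also: negative z-score means lost luminescence so less FERM oligomerization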
DAT uptake mod: changed human dopamine transporter uptake under cocaine IC80; 110,000 tested, 1.3% active; Q01959; B-score at 10 µM; LLC-PK1 hDAT cells, [14C]-dopamine uptake with cocaine IC80; actives deviate in either direction;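 active = Z score or B-score, a plate-position-corrected score, falls beyond the plate's 99.7% confidence bounds, in either direction; inactive = both scores lie inside the 99.7% bounds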;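 also: scored against the spread of the other compound wells on the same plate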
Active calls of the source: *; . = not tested or not shown; ! = a repeat was not active.

SMILES	Mac1 fbg inh	CD11b adhes enh	D1 mod	FAK inh	PTK2B oligo ant	DAT uptake mod
O=C(CCC1CCCC1)N[C@@H](Cc1ccc(O)cc1)C(=O)O	.	.	.	.	.	0.442
CCn1cc(C(=O)Nc2ccccc2C(=O)OC)c(=O)c2ccc(C)nc21	.	.	1.08	.	.	.
Cc1cccc(N2CCN(C(=O)c3cc4c(=O)n(C)c5ccccc5c4n3C)CC2C)c1 (configuration not stated)	5.6	-2.6	-4.82*	7.0	.	0.068
CC(C)Sc1nc2c(c(=O)[nH]c(=O)n2C)n1Cc1ccc(Cl)cc1	-11.7	-1.1	22.9*	-0.6	-0.79	-0.868
CCOC(=O)N1CCC(NC(=O)CSCc2cnn(-c3ccccc3)c2-n2cccc2)CC1	5.8	1.0	-0.902	-3.7	0.48	3.19*
Cc1ccc(/C=C/C(=O)c2cc(Br)ccc2OC(=O)c2ccco2)cc1	-9.6	2.8	.	2.4	-0.92	0.807
Cc1cc(-c2nnc3n2N=C(c2ccc(-c4ccccc4)cc2)CS3)n[nH]1	-12.0	-3.3	-0.3	-2.0	-3.4*	0.767
Cc1cccc(-n2c(O)c(C=Nc3c(C)n(C)n(-c4ccccc4)c3=O)c3ccccc3c2=O)n1	.	.	0.306	-1.4	-0.69	3.83*
CC(C)Oc1ccc(C2CC(=O)N(c3ccc(N(C)C)cc3)C2=O)cc1 (configuration not stated)	.	.	.	-2.5	-4.23*	0.374
CCOc1ccc(OCCCC(=O)O)cc1	7.6	0.1	.	0.3	0.86	-0.805
O=C(NNC(=S)Nc1cccc2ccccc12)c1cccc(Br)c1	88.6*	-5.8	.	0.0	0.28	-0.726
CCn1c(NCc2ccccn2)nc2c1c(=O)n(C)c(=O)n2C	.	.	0.275	5.6	0	4.01*
Cn1nc(-c2ccc(C(=O)Nc3cccc(Cl)c3)cc2)c2ccccc2c1=O	4.8	3.9	.	-0.1	0.4	-0.998*
O=C(NCCc1ccccc1)c1ccc(Cl)nc1	.	.	.	-2.0	-0.6	-1.3
CCCc1ccc(-c2cc(C(=O)NN3CCOCC3)c3ccccc3n2)cc1	6.6	-0.7	.	2.2	-0.9	2.08
COc1ccc(CCNc2nc(-c3sc(C)nc3C)cs2)cc1OC	59.5*	-6.7	.	-0.9	0.14	0.78
O=C(NCc1ccco1)C(c1ccco1)N(Cc1cccs1)C(=O)Cn1nnc2ccccc21 (configuration not stated)	.	.	.	-2.4	-3.82*	1.11
CC1CCCN(S(=O)(=O)c2ccc3c(c2)CCN3C(=O)C2CCC2)C1 (configuration not stated)	-25.8	-2.0	-4.08*	.	1.06	-0.819
CCOCCn1c(CN2CCN(c3cccc(Cl)c3)CC2)nc2c1c(=O)n(C)c(=O)n2C	13.7	0.2	0.264	3.1	.	1.07
O=c1c(C(c2ccccc2)c2c(O)sc3ccccc3c2=O)c(O)sc2ccccc12	91.7*	-6.4	.	5.8	0.34	.
CCCc1nnc(NC(=O)C(CC)OC(=O)c2cc(C)nc3ccccc23)s1 (configuration not stated)	.	.	.	2.6	-2.04	2.47
OCCCn1c(C(CO)Nc2nc(-c3ccc(Cl)cc3)cs2)nc2ccccc21 (configuration not stated)	.	.	.	.	.	2.49*
O=c1cc(C(F)(F)F)nc(-c2ccccc2)[nH]1	-6.9	-1.9	2.66	1.5	1.25	-0.0191
O=C(Cn1cc2c(n1)CCCC2)NCCCN1CCCC1	-6.8	0.5	-0.614	-1.1	.	-0.0253
O=C1N/C(=N/Nc2ccccc2)S/C1=C\c1ccccc1	79.2*	-11.6	.	-12.2	0.78	.
SMILES	Mac1 fbg inh	CD11b adhes enh	D1 mod	FAK inh	PTK2B oligo ant	DAT uptake mod
C#CCn1c(S(=O)(=O)Cc2ccc(C)cc2)nc(-c2ccccc2)c1-c1ccccc1	-1.9	4.7	.	-1.1	-3.38*	-1.12
CC(C)(C)NC(=O)NC(=O)COC(=O)c1cc(=O)[nH]c2ccccc12	-17.1	0.0	.	3.7	-3.82*	0.666
Cc1ccc2cc3c(N)c(C(=O)N4CCOCC4)sc3nc2c1	-0.8	-1.9	-2.42	-0.3	0.74	.
CC(=O)N1CCN(c2ccc(NC(=O)c3ccc(C)cc3)cc2)CC1	-17.5	-1.5	.	3.9	-0.02	0.00742
Cc1cc2oc(=O)cc(COC(=O)c3cccc(N(C)C)c3)c2cc1C	.	.	1.6	.	.	.
O=C(c1ccccc1)N1CCN(C(=O)c2ccccc2Br)CC1	-6.2	-5.2	-1.08	12.3	0.85	-7.74*
CC(Oc1ccc(Cl)cc1Cl)c1nc(-c2ccc(NC(=O)c3ccccn3)cc2)no1 (configuration not stated)	.	.	.	-0.7	1.18	-0.16
O=C(Nc1ccc(O)c(C(=O)O)c1)c1ccc2c(c1)C(=O)N(CC1CCCO1)C2=O (configuration not stated)	-3.9	-8.5	-0.0744	.	1.46	-0.332
CCOC(=O)N1CCN(S(=O)(=O)c2cc(Br)cc3c2N(C(C)=O)C(C)C3)CC1 (configuration not stated)	-19.4	-1.3	0.514	.	-0.34	1.78
O=C(NNC(=O)c1ccc(SCC2CCCO2)c([N+](=O)[O-])c1)c1ccc(F)cc1 (configuration not stated)	-8.4	-3.2	.	-4.6	1.01	-0.446
CCCCn1c(=O)[nH]c(=O)c2c1nc(-c1ccsc1)n2Cc1ccccc1	2.4	-5.5	.	3.4	-3.09*	0.812
C=CCn1c(SCC(=O)NC2CCS(=O)(=O)C2)nc2scc(C3CC3)c2c1=O (configuration not stated)	-1.5	-4.3	2.1	-1.2	0.11	-0.0412
COc1cc(NC(=O)c2ccnnc2)cc(C(=O)Nc2cccc(C(F)(F)F)c2)c1	.	.	.	.	.	3.33*
CCN(C(=O)Cc1ccc(Br)cc1)C1CCCCC1	-5.7	3.9	.	2.0	-1	0.435
CCN(CC)c1ccc(Nc2nc(N3CCOCC3)c3ccccc3n2)cc1	65.2*	-2.5	.	15.0	-0.28	-0.0211
FC(F)C(F)(F)C(F)(F)C(F)(F)c1cc(-c2ccccc2)n[nH]1	49.3	-4.2	1.88	.	-3.38*	-0.778
Cc1nnc(N2CCN(c3ccccc3)CC2)c2nn(-c3ccccc3F)c(C)c12	.	.	.	2.9	.	.
O=C(CN1CCN(S(=O)(=O)c2cc(Cl)ccc2Cl)CC1)Nc1ccc2c(c1)OCCO2	-15.3	-1.2	2.47	.	-1.2	1.81*!
O=C(CSc1nnc2scc(-c3ccccc3)n12)Nc1ccc2c(c1)OCCO2	-3.8	6.0	1.42	-1.8	-1.61	0.441
S=C(Nc1ccccn1)c1ccccn1	4.1	-1.9	-2.63*	0.6	0.04	2.39*
COc1cc2[nH]c3c(N4CCN(c5ccc(Cl)cc5)CC4)ncnc3c2cc1OC	-4.6	2.5	.	-2.4	-3.19*	-1.07
Cc1ccc(C)c(NC(=S)c2ccccn2)c1	.	.	.	-4.9	-0.23	1.12
